Experiment [1] can be described thus: Nuclear factor erythroid 2-related factor 2/antioxidant responsive element (Nrf2/ARE) small molecule agonists: qHTS cell viability counter screen in human keratinocytes (AID 1919968; active means well fitted curve in the direction sought with a large enough effect in the repeat runs; an effect the other way counts as inactive or inconclusive; further: nearly all actives have a fitted effect of over 55% in size). In short, it runs like this:
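Viability counter-screen: KeratinoSens reporter cells, DMSO-delivered compounds, 23 h at 37 C, CellTiter-Fluor fluorescence.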

Experiment [2] in a line: Nuclear factor erythroid 2-related factor 2/antioxidant responsive element (Nrf2/ARE) small molecule agonists: luciferase reporter gene qHTS assay in human keratinocytes (AID 1919969). Further: nearly all actives have a fitted effect of over 35% in size. Further: potency means the concentration at half of the fitted maximal effect.
Experiment [3] concerns the target Gonadotropin-releasing hormone receptor (Homo sapiens) (UniProt P30968). Briefly: Human gonadotropin-releasing hormone receptor (GnRHR) small molecule agonists, calcium flux assay in GnRHR-HEK293 cells (AID 1920063). Further: nearly all actives have a fitted effect of over 35% in size. In short, it runs like this:
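Tox21-format agonist screen using human GnRHR-expressing HEK293 cells and a fluorescent calcium dye; kinetic 3-min fluorescence reading after compound addition, 15-point concentration series run in triplicate.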

Experiment [4] addresses KiSS-1 receptor (Homo sapiens) (UniProt Q969F8). Briefly: Human kisspeptin (KISS1R) small molecule agonists, calcium flux assay in KISS1R-HEK293 cells (AID 1920064; active means well fitted curve in the direction sought with a large enough effect in the repeat runs; an effect the other way counts as inactive or inconclusive). In short, it runs like this:
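Intracellular calcium mobilization in KISS1R-HEK293 cells was recorded by fluorescence (Ex/Em 480/540) for 3 min following compound addition to cells pre-loaded 1 h with calcium dye.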
(In general: Calcium assays in cells follow changes in intracellular calcium, usually with a dye or a luminescent sensor.)

Experiment [5] can be described thus: G protein-coupled receptor (GPCR) small molecule agonists, calcium flux assay: HEK293 wild type cell line counter screen (AID 1920065). In short, it runs like this: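 In this agonist-mode screen, ATP is the positive control and DMSO the vehicle. Cells grow 18 h before a 1 h dye incubation at 37 C; signal is taken at Ex/Em 480/540 over 3 min.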
Experiment [6] can be described thus: p53 small molecule agonists, cell-based qHTS assay with human liver microsomes (AID 1963577).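 Further: p53 response element beta-lactamase reporter cells with liver microsomes plus NADPH.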 The method in brief:
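16 h, 37 C exposure of p53RE-bla cells to compounds with human liver microsomes and NADPH (0.5 mg/mL final each); detection via LiveBLAzer mixture, 2 h dark at room temperature.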
(In general: qHTS replaces the single test concentration by a dilution series.)

A short description of experiment [7]: p53 small molecule agonists, cell-based qHTS assay with rat liver microsomes (AID 1963578). In short, it runs like this:
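With rat liver microsomes and NADPH present (0.5 mg/mL final each), p53RE-bla cells are treated with compound for 16 h at 37 C. LiveBLAzer detection mixture is then applied for 2 h at room temperature in the dark.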

Experiment [8] in a line: p53 small molecule agonists, cell-based qHTS assay with human liver microsomes: qHTS cell viability counter screen (AID 1963579). Further: nearly all actives have a fitted effect of over 45% in size. The method in brief: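 In this multiplexed counter screen, the reporter plates were subsequently treated with CellTiter-Glo so that cell viability, reflected by luminescence, could be recorded for p53RE-bla cells dosed 16 h with compounds under microsomal activation (HLM and NADPH).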

Experiment [9] can be described thus: p53 small molecule agonists, cell-based qHTS assay with rat liver microsomes: qHTS cell viability counter screen (AID 1963580). Further: nearly all actives have a fitted effect of over 45% in size. The method in brief:
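p53RE-bla HCT-116 cells were exposed 16 h at 37 C to compounds with rat liver microsomes (0.5 mg/mL) and NADPH (0.5 mg/mL). Viability was measured in the same wells as ATP content by CellTiter-Glo luminescence.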

Experiment [10] in a line: p53 small molecule agonists, cell-based qHTS assay: qHTS cell viability counter screen (AID 1963581). Further: nearly all actives have a fitted effect of over 45% in size. In short, it runs like this:
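Compounds are pinned onto HCT-116 p53RE-bla cells and left 16 h at 37 C. Following the reporter FRET read, ATP is quantified by CellTiter-Glo luminescence after 30 min at room temperature.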

The nature of experiment [11]: p53 small molecule agonists, cell-based qHTS assay (AID 1963582; active means well fitted activation curve with a large enough effect in the signal ratio in the repeat runs, not every such curve was filed as active; the % refers to the signal ratio). The method in brief: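 Agonist activity was scored from beta-lactamase FRET fluorescence in p53RE-bla cells treated 16 h at 37 C with compounds in DMSO, substrate incubation being 2 h at room temperature.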
In experiment [12] the target is 5-hydroxytryptamine receptor 2A (Homo sapiens) (UniProt P28223). Briefly: 5-hydroxytryptamine receptor 2A (HTR2A) small molecule antagonists, cell-based qHTS assay (AID 1963586). Further: nearly all actives have a fitted effect of over 45% in size. In short, it runs like this:
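Antagonist-mode intracellular calcium assay: DOI (4 nM) added after 5 min compound pre-incubation at room temperature to dye-loaded HTR2A-CHO cells. Fluorescence followed for 3 min, sampled every second.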

Experiment [13] has the same target. Briefly: 5-hydroxytryptamine receptor 2A (HTR2A) small molecule agonists, cell-based qHTS assay (AID 1963587). Further: nearly all actives have a fitted effect of over 30% in size. The method in brief:
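CHO cells stably expressing human HTR2A, plated 18 h, loaded with calcium dye 1 h at 37 C. Agonist mode: compounds added and intracellular calcium fluorescence recorded kinetically for 2 min at 1 sec intervals.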

The target of experiment [14] is Muscarinic acetylcholine receptor M1 (Homo sapiens) (UniProt P11229). Briefly: Cholinergic receptor muscarinic 1 (CHRM1) small molecule agonists, cell-based qHTS assay (AID 1963589). Further: nearly all actives have a fitted effect of over 35% in size. The method in brief: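 Stable CHRM1-CHO cells (human receptor) were incubated 18 h, dye-loaded for 1 h at 37 C and exposed to test compounds for agonist activity, with calcium-dependent fluorescence followed kinetically.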
Sequence of Muscarinic acetylcholine receptor M1 (Homo sapiens) (P11229 whole entry, looked up): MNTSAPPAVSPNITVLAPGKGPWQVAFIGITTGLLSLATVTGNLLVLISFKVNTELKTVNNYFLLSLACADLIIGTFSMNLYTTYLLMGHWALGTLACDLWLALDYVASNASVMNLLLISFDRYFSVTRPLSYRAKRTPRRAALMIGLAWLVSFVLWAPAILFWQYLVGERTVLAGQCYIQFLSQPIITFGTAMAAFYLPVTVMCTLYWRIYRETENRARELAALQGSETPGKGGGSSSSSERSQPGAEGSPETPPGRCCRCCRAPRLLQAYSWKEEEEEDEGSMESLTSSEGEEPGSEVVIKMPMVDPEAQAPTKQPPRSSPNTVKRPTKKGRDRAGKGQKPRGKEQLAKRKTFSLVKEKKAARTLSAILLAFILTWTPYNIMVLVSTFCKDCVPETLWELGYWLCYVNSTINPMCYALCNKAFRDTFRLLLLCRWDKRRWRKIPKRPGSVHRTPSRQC

A short description of experiment [15]: cAMP Responsive Elements (CRE) small molecule antagonists, cell-based qHTS assay (AID 1963591; active means well fitted inhibition curve with a large enough effect in the signal ratio in the repeat runs, not every such curve was filed as active; the % refers to the signal ratio). The method in brief: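 qHTS in CRE-bla HEK 293T cells: compound in DMSO, then 0.25 uM NKH477 (final), 3 h at 37 °C/5% CO2; beta-lactamase FRET read-out after 2 h substrate incubation.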
For experiment [16], the target named is Beta-2 adrenergic receptor (Homo sapiens) (UniProt P07550). The experiment can be described thus: Adrenergic beta2 receptor (ADRB2) small molecule antagonists, cell-based qHTS assay (AID 1963592). Further: series mostly up to about 92 µM; nearly all actives have a fitted effect of over 50% in size. In short, it runs like this: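 Cells (CHO, stable ADRB2 overexpression) incubated 18-20hr at 37C; compounds added from DMSO; agonist mix (1nM isoproterenol, 100uM IBMX, 25uM Ro-20-1724) added; 0.5hr RT; d2-cAMP and anti-cAMP-cryptate added; 1hr RT; 665/615 nm read.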
Sequence of Beta-2 adrenergic receptor (Homo sapiens) (P07550 whole entry, looked up): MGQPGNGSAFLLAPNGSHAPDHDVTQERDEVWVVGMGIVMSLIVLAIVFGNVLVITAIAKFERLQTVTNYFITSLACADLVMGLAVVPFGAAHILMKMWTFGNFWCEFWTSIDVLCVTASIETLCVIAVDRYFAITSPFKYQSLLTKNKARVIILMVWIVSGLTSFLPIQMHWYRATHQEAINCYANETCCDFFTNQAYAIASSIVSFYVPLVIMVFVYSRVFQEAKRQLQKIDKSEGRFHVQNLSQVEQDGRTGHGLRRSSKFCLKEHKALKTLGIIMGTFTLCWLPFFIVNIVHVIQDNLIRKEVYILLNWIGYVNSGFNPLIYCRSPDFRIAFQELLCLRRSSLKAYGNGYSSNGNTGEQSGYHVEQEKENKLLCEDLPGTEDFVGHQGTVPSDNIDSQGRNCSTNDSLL

Experiment [17] shares this target. Briefly: Adrenergic beta2 receptor (ADRB2) small molecule agonists, cell-based qHTS assay (AID 1963593).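 Further: CHO cells stably overexpressing human ADRB2.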 The method in brief:
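CHO cells stably over-expressing ADRB2 were plated overnight at 37C, then dosed with compounds plus a stimulation mix containing 100uM IBMX and 25uM Ro-20-1724 for 0.5hr at room temperature. cAMP was measured by HTRF competition, 1hr.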

The target in experiment [18] is D(2) dopamine receptor (Homo sapiens) (UniProt P14416). The experiment can be described thus: Dopamine D2 receptor (DRD2) small molecule antagonists, cell-based qHTS assay (AID 1963595; active means well fitted inhibition curve with a large enough effect in the signal ratio in the repeat runs, with a control signal flat; the % refers to the signal ratio). The method in brief:
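In this cell-based antagonist screen, compounds act for 10 min at room temperature before a 30 min challenge with 12 nM quinpirole and 200 nM NKH477. cAMP is quantified by HTRF competition in DRD2-HEK293 cells containing 0.1 mM Ro20-1724.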

For experiment [19], the target named is Muscarinic acetylcholine receptor M1 (Homo sapiens) (UniProt P11229). Briefly: Cholinergic receptor muscarinic 1 (CHRM1) small molecule antagonists, cell-based qHTS assay (AID 1963588). Further: nearly all actives have a fitted effect of over 40% in size. In short, it runs like this:
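CHRM1-CHO calcium-flux assay, antagonist mode. Cells were seeded 18 h, dye-loaded 1 h at 37 C and given compound for 5 min at RT, then acetylcholine was added at 50nM. FDSS fluorescence was read 3 min; 15 concentrations, three runs.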

Experiment [20] has as its target D(2) dopamine receptor (Homo sapiens) (UniProt P14416). The experiment can be described thus: Dopamine D2 receptor (DRD2) small molecule agonists, cell-based qHTS assay (AID 1963594). Further: nearly all actives have a fitted effect of over 35% in size. In short, it runs like this: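 HEK293 cells stably expressing human DRD2, pre-treated with PDE inhibitor Ro20-1724 (0.1 mM final) and compound 10 min at room temperature, then stimulated with NKH477 (200nM […]) for 30 min. cAMP read by HTRF (665/620 nm).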

Inconclusive results are not listed. Active and inactive are the calls of the source. Unless noted, the call rests on the fitted dose curve.

Sequence of Gonadotropin-releasing hormone receptor (Homo sapiens) (P30968 whole entry, looked up): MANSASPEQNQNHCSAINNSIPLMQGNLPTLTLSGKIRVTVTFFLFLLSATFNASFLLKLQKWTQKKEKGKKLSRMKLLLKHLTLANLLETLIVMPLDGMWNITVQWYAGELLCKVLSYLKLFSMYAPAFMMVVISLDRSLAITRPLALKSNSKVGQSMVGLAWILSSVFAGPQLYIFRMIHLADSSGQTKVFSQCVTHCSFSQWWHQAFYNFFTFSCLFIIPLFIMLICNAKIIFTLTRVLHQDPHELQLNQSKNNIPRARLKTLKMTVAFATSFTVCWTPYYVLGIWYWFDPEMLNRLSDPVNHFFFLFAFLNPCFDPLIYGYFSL
Sequence of D(2) dopamine receptor (Homo sapiens) (P14416 whole entry, looked up): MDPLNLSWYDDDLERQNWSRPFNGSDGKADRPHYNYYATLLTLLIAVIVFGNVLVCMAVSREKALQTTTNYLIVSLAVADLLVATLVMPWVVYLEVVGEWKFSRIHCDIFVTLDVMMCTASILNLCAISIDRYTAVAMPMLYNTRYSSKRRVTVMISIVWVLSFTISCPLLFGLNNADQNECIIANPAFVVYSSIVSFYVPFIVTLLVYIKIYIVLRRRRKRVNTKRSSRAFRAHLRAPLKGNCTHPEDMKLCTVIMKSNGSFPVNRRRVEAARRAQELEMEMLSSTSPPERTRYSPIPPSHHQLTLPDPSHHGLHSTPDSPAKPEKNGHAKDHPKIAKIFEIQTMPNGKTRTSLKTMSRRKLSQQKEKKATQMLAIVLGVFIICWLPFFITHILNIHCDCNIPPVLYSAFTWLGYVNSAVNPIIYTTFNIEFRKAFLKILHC
Sequence of KiSS-1 receptor (Homo sapiens) (Q969F8 whole entry, looked up): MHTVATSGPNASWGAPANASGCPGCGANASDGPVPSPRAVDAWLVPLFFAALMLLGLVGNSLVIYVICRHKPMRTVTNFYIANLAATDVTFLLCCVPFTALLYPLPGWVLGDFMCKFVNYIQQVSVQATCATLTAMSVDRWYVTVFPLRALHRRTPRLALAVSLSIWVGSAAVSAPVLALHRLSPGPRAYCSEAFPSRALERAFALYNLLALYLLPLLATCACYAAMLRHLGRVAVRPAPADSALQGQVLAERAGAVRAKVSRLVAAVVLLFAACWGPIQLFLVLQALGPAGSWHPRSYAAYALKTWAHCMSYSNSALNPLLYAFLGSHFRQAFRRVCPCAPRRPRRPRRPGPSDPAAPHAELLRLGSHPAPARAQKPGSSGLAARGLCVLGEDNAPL
Sequence of 5-hydroxytryptamine receptor 2A (Homo sapiens) (P28223 whole entry, looked up): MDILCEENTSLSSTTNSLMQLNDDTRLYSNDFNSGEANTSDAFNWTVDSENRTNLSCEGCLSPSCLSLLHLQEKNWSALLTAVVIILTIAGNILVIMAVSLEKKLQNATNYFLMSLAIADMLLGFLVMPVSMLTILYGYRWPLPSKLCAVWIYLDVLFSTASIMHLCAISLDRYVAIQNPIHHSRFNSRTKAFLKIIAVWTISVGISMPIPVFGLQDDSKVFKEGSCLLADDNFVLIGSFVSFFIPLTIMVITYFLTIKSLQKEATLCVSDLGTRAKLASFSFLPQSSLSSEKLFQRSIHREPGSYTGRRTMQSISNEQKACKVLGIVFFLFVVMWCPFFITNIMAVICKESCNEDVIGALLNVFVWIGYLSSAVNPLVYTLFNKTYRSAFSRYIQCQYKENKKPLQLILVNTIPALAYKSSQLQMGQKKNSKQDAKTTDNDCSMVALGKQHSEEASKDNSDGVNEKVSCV

In the case of `CCCCCC(=O)CC`, the Potency result in experiment [1], in [2], in experiment [3], in [4], in experiment [5] and in [6] was “inactive” in each case. The Potency entry in experiment [7], in experiment [8], in experiment [9], in experiment [10], in experiment [11] and in [12] was “inactive” throughout. Also, the Potency result in experiment [13], in experiment [14], in experiment [15], in experiment [16], in experiment [17] and in experiment [18] was “inactive” throughout.

For `COC(=O)c1ccccc1C`, the Potency result in experiment [1], in experiment [2], in [3], in [4], in experiment [5] and in experiment [6] was “inactive” throughout. Also, the Potency result in experiment [7], in experiment [8], in experiment [9], in experiment [10], in experiment [11] and in experiment [12] was “inactive” each time. Further, the Potency entry in experiment [13], in [19], in [15], in [16], in experiment [17] and in [20] was “inactive” throughout. For the same compound, in [18], the Potency entry is “inactive”.

Consider `CCCCC(CC)COCCC#N` (centres undefined), for which the Potency result in [1], in [2], in experiment [3], in [4], in experiment [5] and in experiment [6] was “inactive” throughout. In addition, the Potency entry in experiment [7], in [8], in experiment [9], in [10], in experiment [11] and in experiment [12] was “inactive” throughout. For the same compound, the Potency entry in experiment [13], in experiment [19], in experiment [15], in experiment [16], in [17] and in experiment [20] was “inactive” in each case. For the same compound, in experiment [18], the Potency result is “inactive”.

As to `CN(C)CCCN(C)CCCN(C)C`, the Potency result in [1], in experiment [2], in experiment [3], in [4], in experiment [5] and in experiment [6] was “inactive” each time. The Potency entry in experiment [7], in experiment [8], in experiment [9], in [10], in [11] and in experiment [12] was “inactive” each time. In addition, the Potency result in [13], in experiment [19], in experiment [15], in [16] and in [20] was “inactive” in each case.

Regarding `C=COCCCC`, the Potency entry in [1], in experiment [2], in experiment [3], in experiment [4], in experiment [5] and in experiment [6] was “inactive” in each case. Also, the Potency result in [7], in experiment [8], in experiment [9], in experiment [10], in experiment [11] and in experiment [12] was “inactive” each time. In addition, the Potency result in experiment [13], in experiment [19], in experiment [15], in [16], in experiment [17] and in experiment [20] was “inactive” each time. Moreover, the Potency result in [18] is “inactive”.

On to `CC(=O)N[C@@H](Cc1ccc(O)cc1)C(=O)O`, for which the Potency entry in experiment [1], in experiment [2], in [3], in experiment [4], in experiment [5] and in [6] was “inactive” in each case. The Potency result in experiment [7], in experiment [8], in experiment [9], in [10], in [11] and in experiment [12] was “inactive” each time. The Potency result in experiment [13], in experiment [19], in experiment [15], in experiment [16], in experiment [17] and in [18] was “inactive” in each case.

In the case of `CCOC(=S)SSC(=S)OCC`, the Potency result in experiment [1], in [3], in [4], in experiment [5], in [6] and in experiment [7] was “inactive” throughout. Moreover, the Potency result in [8], in experiment [9], in experiment [10], in experiment [11], in experiment [12] and in [13] was “inactive” throughout. The Potency result in [14], in experiment [15], in experiment [16], in [17], in [20] and in [18] was “inactive” in each case. Also, the Potency in experiment [2] was 68.6 µM (active).
